RXFP1 antag: blocks the human relaxin receptor RXFP1; hit rate 0.59% among 350,000; HEK293-RXFP1, relaxin-stimulated cAMP HTRF, 30 min; active compounds read low; activity change, negative = inhibition, % at 57.5 µM;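 active = activity change of -60% or lower, but not beyond a set lower limit; inconclusive = change between -60% and -40%, or beyond the set limit; inactive = change above -40%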; note: % is set by controls: 0 for no effect and ±100 for the full control effect
Target sequence (Q9HBX9 whole entry, looked up): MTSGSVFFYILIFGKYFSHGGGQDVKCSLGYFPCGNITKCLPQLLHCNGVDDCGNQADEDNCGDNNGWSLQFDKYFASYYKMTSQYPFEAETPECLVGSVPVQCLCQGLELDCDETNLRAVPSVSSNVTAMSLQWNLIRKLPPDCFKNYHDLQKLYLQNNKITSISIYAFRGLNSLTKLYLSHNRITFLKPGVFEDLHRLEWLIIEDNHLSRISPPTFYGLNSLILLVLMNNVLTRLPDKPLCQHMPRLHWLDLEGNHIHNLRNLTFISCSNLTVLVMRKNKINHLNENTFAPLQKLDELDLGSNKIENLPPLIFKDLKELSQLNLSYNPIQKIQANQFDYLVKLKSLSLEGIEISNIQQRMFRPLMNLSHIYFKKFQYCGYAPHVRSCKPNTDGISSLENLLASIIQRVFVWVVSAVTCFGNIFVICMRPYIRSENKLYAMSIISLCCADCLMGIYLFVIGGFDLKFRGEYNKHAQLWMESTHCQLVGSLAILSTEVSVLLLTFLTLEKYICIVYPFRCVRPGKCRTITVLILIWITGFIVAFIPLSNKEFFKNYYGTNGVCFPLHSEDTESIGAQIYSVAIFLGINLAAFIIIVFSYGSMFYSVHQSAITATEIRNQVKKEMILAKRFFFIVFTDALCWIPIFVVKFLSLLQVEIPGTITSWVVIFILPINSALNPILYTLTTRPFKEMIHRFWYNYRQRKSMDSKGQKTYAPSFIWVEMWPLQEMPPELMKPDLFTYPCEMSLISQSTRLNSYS
RXFP1 ag: activates the human relaxin receptor RXFP1; Q9HBX9; HEK293T-RXFP1 cAMP TR-FRET, 30 min; response scale: percent of porcine relaxin response, buffer zero; Potency, µM (series often up to 57.5 µM), for inactives: at the highest dose activation, most hits filed as activators; hit rate 0.3% among 370,000; AID 2676; active = well fitted activation curve with a large enough effect; inconclusive = small, poorly fitted or top-dose-only effect; note: potency is the fitted concentration of half-maximal effect; % is set by controls: 0 for no effect and ±100 for the full control effect; nearly all actives have a fitted effect of over 60% in size
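HEK293 cells stably expressing RXFP1, treated 30 min at 37C with compounds plus PDE4 inhibitor Ro 20174; cAMP measured by HTRF TR-FRET. Normalized to buffer and 29 nM porcine relaxin; EC50 by Hill fit.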
gsp antagonist: antagonizes gsp, the McCune-Albright syndrome mutation; gsp-mutant cells, cAMP HTRF, 30 min; AID 624288; hit rate 0.4% among 340,000; Potency, µM (titrated, usually from 76.9 µM), without a hit: top-dose activity change, negative = inhibition, most hits filed as inhibitors; calls by dose curve; cell line not stated here;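 note: intracellular cAMP measured with PDE inhibitor Ro 20-1724 present during compound exposure; potency is the fitted concentration of half-maximal effect; % is set by controls: 0 for no effect and ±100 for the full control effect; nearly all actives have a fitted effect of over 65% in size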
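G418-selected cells were plated in DMEM/10% FBS for 16-24 h at 37C, then treated with compounds plus the PDE inhibitor […] (300 uM solution added) for 30 min at 37C. Intracellular cAMP was measured by HTRF after 30 min lysis at room temperature.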
gsp ag: agonists of gsp mutant (McCune-Albright syndrome). gsp mutant cells, cAMP HTRF, 30 min. Potency, µM (doses to about 76.9 µM), without a hit: at the highest dose activation (cAMP increase), actives largely listed as activators. hit rate 0.13% among 340,000. AID 624287; active = well fitted activation curve with a large enough effect; inconclusive = small, poorly fitted or top-dose-only effect, or another doubt; inactive = no such curve, though single readings can be large or run the other way; cell line not stated here;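 note: phosphodiesterase inhibitor Ro 20-1724 added with compounds to block cAMP breakdown; potency is the fitted concentration of half-maximal effect; nearly all actives have a fitted effect of over 60% in size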
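Cells stably selected in G418 were plated at 2000/well, grown 16-24 hr, then given compounds in DMSO with the PDE inhibitor […] (300 uM solution added) for 30 min at 37C; cAMP was read by HTRF.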
FBPA coupling cs: coupling enzyme interference in Giardia aldolase counter-screen; activity change, negative = inhibition, % at 58.2 µM, hits read low; coupling enzyme system counterscreen, AmpLite Red fluorescence; AID 2472; hit rate 0.67% among 290,000; in the data active = activity change below about -30%; note: % is set by controls: 0 for no effect and ±100 for the full control effect
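Coupling enzymes only (glyceraldehyde-3-phosphate) + compound, at 57.5 uM final, 10 min RT; add substrate/coupling/AmpLite Red mix, 20 min RT; fluorescence ex 525/em 598 nm. Actives flag coupling-system interference.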
Giardia killer: kills Giardia lamblia; activity change, % at 7.66 µM, hits read low; Giardia lamblia trophozoite viability; hit rate 0.15% among 340,000; in the data active = activity change below about -80%; inconclusive = between about -30% and that limit;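 note: parasites exposed to compound for two days anaerobically before the ATP read; % is set by controls: 0 for no effect and ±100 for the full control effect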
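Compounds were tested on trophozoites seeded at 100 cells/well and held 48 hrs at 37 deg C anaerobically. An ATP-based luminescent kit measured the remaining live cells.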
Numbers without * were called inactive; ? = inconclusive; nt = no result shown; ! = not confirmed by another sample; [ ] = remark or other dose. This is a sample that favours compounds with a hit; in the whole collection about 1.6% have one here.

SMILES	RXFP1 antag	RXFP1 ag	gsp antagonist	gsp ag	FBPA coupling cs	Giardia killer
CCN(CC)S(=O)(=O)c1ccc(OC)c(NC(=O)COc2ccc3c(C)cc(=O)oc3c2)c1	nt	?	-49%	8.9µM*	1	49
O=C(CN1CCCc2ccccc21)N/N=C/c1c(O)ccc2ccccc12	-61*	0%	?	-10%	1	-6
CCC(Oc1ccccc1)C(=O)Nc1ccccc1N1CCCC1 (stereo not given)	-11	2%	-16%	?	-2	-21
CCN1CCN(C(=S)c2ccc(Cl)cc2)CC1	5	1%	24%	3%	-54*	4
Cc1cccc(C(=O)Nc2nc3c(s2)CCCC3)c1	-87*	2%	nt	nt	nt	nt
Nc1c(C(=O)NCC2CCCO2)sc2nc3c(c(-c4ccco4)c12)CC/C3=C\c1ccco1 (stereo not given)	-102*	1%	-8%	7%	-16	2
CCOC(=O)C1CCCN(C(=O)c2ccc3c(c2)N(C)C(=O)/C(=C/c2ccccc2Cl)S3)C1 (stereo not given)	-10	0%	11µM*	-19%	nt	-7
CCCCCCCCCCCCCC[C@@H](O)[C@@H](O)[C@@H](N)CO	nt	nt	nt	nt	-8	nt
O=C(Nc1cc(S(=O)(=O)N2CCOCC2)ccc1N1CCOCC1)c1ccc([N+](=O)[O-])s1	-5	nt	7%	?	nt	-89*
COC(=O)/C=C\CCc1coc(/C=C\CNC(=O)OC)n1	nt	nt	nt	nt	1	nt
O=C(Nc1nc2c(Cl)cccc2s1)c1ccc(Br)o1	-39	28%	-9%	-12%	0	-5
Cc1ccc2c(c1)c1c(n2CC(O)CN2CCCCC2C)CCCC1 (stereo not given)	-92*	-4%	9%	7%	0	3
O=C(Nc1ccccc1)Nc1cc(OCC(F)(F)F)cc(OCC(F)(F)F)c1	-72*	0%	32µM*	-3%[15.4 µM]	-5	10
CC(=O)Nc1cc2c3c(c1)CC(=O)N3CCC2	10	3%	50µM*	-6%	-2	9
O=C(N/N=C\c1ccccc1)c1ccccc1-n1cccc1	1	0%	nt	10%[15.4 µM]	1	-1
CSCC[C@@H](C(=O)NCCCCCCCCCCC(=O)N1CCN(C(=O)OC(C)(C)C)CC1)n1cc(CCO)nn1	nt	1%	32µM*	-23%	nt	?
O=C(NC1CCCCC1)C(c1ccncc1)N(Cc1ccc2c(c1)OCO2)C(=O)c1cnsn1 (stereo not given)	-12	1%	-8%	-2%	-46*	5
Cc1cc2nc(CSc3ccccc3)cc(=O)n2[nH]1	-13	2%	-11%	-3%[15.4 µM]	-31*	7
Cc1cc(C(=O)N/N=C/c2ccc(O)c(O)c2O)c(C)n1-c1ccccc1	-7	0%	-11%	-48%	-33*	7
C=CCNC(=S)Nc1sc2c(c1C(=O)OCC)CCN(C(=O)OCC)C2	-80*	11%	-2%	16%	0	9
COc1ccc(CN2CCN(c3nc4ccccc4s3)CC2)cc1	-3	3%	4%	12%[15.4 µM]	1	-5
CCn1c2ccccc2c2cc(CN3CCN(Cc4cc(OC)c(O)c(OC)c4)CC3)ccc21	-67*	3%	nt	nt	nt	nt
O=C(O)CCCn1cc(NC(=O)c2cc(F)c(F)cc2Cl)cn1	0	-4%	10%	-14%[15.4 µM]	-34*	37
CC(=O)c1ccc(N(CC(=O)NC2CCCC2)C(=O)c2csnn2)cc1	-82*	0%	8%	25%	2	15
CC(C)C(=O)N1CCC2(CC1)Oc1ccc(F)cc1C(=O)C21CC(c2cccnc2)=NO1 (stereo not given)	nt	0%	nt	nt	4	nt
SMILES	RXFP1 antag	RXFP1 ag	gsp antagonist	gsp ag	FBPA coupling cs	Giardia killer
CCOc1ccc(NS(=O)(=O)c2ccc3[nH]c4c(c3c2)CCCCC4)cc1	?	-3%	nt	nt	nt	nt
CCOc1ccc(N(CCCCO)C(=S)NC(=O)c2ccc(C)c(Br)c2)cc1	-90*	0%	?	-30%[15.4 µM]	6	-19
CC1CN(c2ccc([N+](=O)[O-])c(NCCOc3ccc(Cl)cc3)c2)CC(C)N1 (stereo not given)	-97*	2%	2%	-12%	-1	-3
Cc1cc(Cl)ccc1OC(C)C(=O)Nc1ccc(C(=O)Nc2ccccc2C(=O)O)cc1 (stereo not given)	-37	-3%	32µM*	5%	nt	11
COc1ccc(OC)c(C2CC(=O)c3c([nH]c(C(=O)OCC4CCCO4)c3C)C2)c1 (stereo not given)	nt	1%	40µM*	-47%	1	-25
CC1CCc2nc(-c3cc4ccc(O)cc4oc3=O)sc2C1 (stereo not given)	nt	nt	nt	nt	nt	-11
CC(C)c1ccc(N2C(=O)CSC23C(=O)N(Cc2ccccc2F)c2ccccc23)cc1 (stereo not given)	nt	5%	nt	nt	nt	nt
COc1ccc(Nc2nc(C)cc(C)c2C(N)=O)c(OC)c1	-8	-1%	4%	-26%	-40*	-15
COc1ccc(CNC(=O)c2cc(S(=O)(=O)N3CCOCC3)cn2C)cc1	1	4%	7%	0%	0	-3
Cc1ccc(NC(=O)Cn2c(=O)n(-c3ccccc3)c(=O)c3ccc(C(=O)NCc4ccc5c(c4)OCO5)cc32)cc1	nt	22µM*	nt	nt	nt	nt
COc1cccc(CNC(=O)CN(C)S(=O)(=O)c2cccc3cccnc23)c1	7	1%	-19%	17%	0	-12
O=C1NC(=S)S/C1=C/c1ccc(Oc2cnccn2)cc1	-24	-1%	11µM*	1%[15.4 µM]	3	5
CN1CCc2c(sc(NC(=O)c3ccc([N+](=O)[O-])o3)c2C(N)=O)C1	-13	-1%	?	-9%[15.4 µM]	nt	?
CO[C@H]1C=CO[C@@]2(C)Oc3c(C)c(O)c4c(O)c(c(C=NN5CCN(C)CC5)c(O)c4c3C2=O)NC(=O)C(C)=CC=C[C@H](C)[C@H](O)[C@@H](C)[C@@H](O)[C@@H](C)[C@H](OC(C)=O)[C@@H]1C	nt	0%	?	nt	-51*	-4
CN(C)c1ccc(/C=C/c2c([N+](=O)[O-])c(=O)n(C)c(=O)n2C)cc1	-1	6%	-14%	?	0	?
COc1ccc(N2CCN(c3oc(/C=C/c4cccc(OC)c4)nc3C#N)CC2)cc1	0	-5%	nt	nt	nt	nt
CCOC(=O)C1=C(C)N=c2s/c(=C/c3ccc(OCC(=O)O)c(OC)c3)c(=O)n2C1c1ccc(Cl)cc1 (stereo not given)	-14	nt	35µM*	19%[15.4 µM]	nt	11
CC(=O)OC[C@@H]1O[C@H](CCO/N=C(\C)CCC(=O)OC[C@@H]2O[C@H](C#Cc3ccccc3)C=C[C@@H]2Oc2ccc(C)cc2)C=C[C@@H]1OC(C)=O	nt	nt	nt	nt	1	nt
CC(C)=CCC/C(C)=C/CO/N=C1/C[C@@H](O)[C@@H](O)[C@@H]2[C@H]3C(=O)N(c4ccc(F)cc4F)C(=O)[C@@H]3CC[C@@H]12	nt	nt	nt	nt	0	nt
Cc1ccc(-c2cc(C(=O)N/N=C/c3ccc([N+](=O)[O-])o3)c3ccccc3n2)o1	-25	-2%	-22%	24%	nt	-92*
